Values without a mark were called inactive. Results filed as inconclusive are left out. Activity calls are given as the source filed them. Calls come from the whole dose curve.

Assay [1] concerns the target Acetylcholinesterase (Homo sapiens) (UniProt P22303). The assay is described as follows: Acetylcholinesterase (AChE) small molecule antagonists: colormetric cell-based qHTS assay (AID 1347395). Note: nearly all actives have a fitted effect of over 30% in size. Note: potency is the fitted concentration of half-maximal effect. A digest of the protocol: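 Colorimetric readout: DTNB quantifies thiocholine from acetylthiocholine hydrolysed by endogenous AChE of SH-SY5Y cells (2,000/well, plated overnight). Compound pretreatment 30 min, substrate incubation 90 min, both 37 C.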

For assay [2] the target is unchanged. The assay is described as follows: Acetylcholinesterase (AChE) small molecule antagonists: enzyme-based qHTS assay (AID 1347397). Note: nearly all actives have a fitted effect of over 55% in size. Note: potency is the fitted concentration of half-maximal effect. The settings on record: Potency: AChE enzyme activity inhibition; outcome: AChE enzyme activity inhibition. The method in brief:
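Absorbance-based detection of thiocholine with DTNB served as the read-out. Recombinant human AChE was exposed to compound for 30 min at RT before a 10 min RT incubation with acetylthiocholine.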

Assay [3] shares this target. The assay is described as follows: Acetylcholinesterase (AChE) small molecule antagonists: fluorescence cell-based qHTS assay (AID 1347398). Note: nearly all actives have a fitted effect of over 50% in size. Note: potency is the fitted concentration of half-maximal effect. The settings on record: Potency: AChE activity; outcome: AChE activity. A digest of the protocol:
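Fluorimetric cell-based assay: intact SH-SY5Y cells, 30 min compound preincubation at 37 C, acetylthiocholine substrate with thiol probe Thiolite Green, 40 min RT development, fluorescence 490/520 nm.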
Background: Quantitative high-throughput screening tests each substance at several concentrations.

Assay [4] has the same target. In words: Acetylcholinesterase (AChE) small molecule antagonists: enzyme-based qHTS assay with human liver microsomes (AID 1347399). Note: nearly all actives have a fitted effect of over 60% in size. The settings on record: Potency: qHTS inhibition; outcome: qHTS inhibition. A digest of the protocol: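 Recombinant human AChE (50 mU/mL in the enzyme mix) and human liver microsomes (0.25 mg/mL final) were preincubated with compound and NADPH (0.25 mg/mL final) for 30 min at 37 C. Acetylthiocholine/DTNB was then added; thiocholine was read colorimetrically after 10 min at room temperature.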
% is set by controls: 0 for no effect and ±100 for the full control effect.

Chain of Acetylcholinesterase (Homo sapiens) (P22303 whole entry, looked up): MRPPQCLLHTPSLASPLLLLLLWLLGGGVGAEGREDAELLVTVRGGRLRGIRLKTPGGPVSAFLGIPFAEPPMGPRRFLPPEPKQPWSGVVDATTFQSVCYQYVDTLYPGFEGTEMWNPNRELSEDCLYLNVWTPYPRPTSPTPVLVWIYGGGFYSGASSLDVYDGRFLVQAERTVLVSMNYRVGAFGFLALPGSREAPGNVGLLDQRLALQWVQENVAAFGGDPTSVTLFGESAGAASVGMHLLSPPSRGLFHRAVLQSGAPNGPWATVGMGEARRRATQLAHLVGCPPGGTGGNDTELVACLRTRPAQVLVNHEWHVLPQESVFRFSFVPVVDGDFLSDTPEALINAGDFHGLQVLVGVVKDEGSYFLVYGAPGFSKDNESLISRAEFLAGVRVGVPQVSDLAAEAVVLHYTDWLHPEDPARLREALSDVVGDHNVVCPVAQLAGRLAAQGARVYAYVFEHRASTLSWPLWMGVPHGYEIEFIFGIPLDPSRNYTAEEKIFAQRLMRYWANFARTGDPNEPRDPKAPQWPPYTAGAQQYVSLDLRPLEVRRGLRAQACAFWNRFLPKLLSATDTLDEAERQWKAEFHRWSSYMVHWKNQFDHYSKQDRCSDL

Regarding `CCc1ccc(O)c(C(C)(C)C)c1`, the Potency result in assay [1], in assay [2], in assay [3] and in assay [4] was “inactive” each time.
For `COc1cc(OC)nc(O[C@H](C(=O)O)C(OC)(c2ccccc2)c2ccccc2)n1`, the Potency result in assay [1], in assay [2], in assay [3] and in assay [4] was “inactive” in each case.
For `C=CCOc1cc(Cl)ccc1C(=O)NCCN(CC)CC`, the Potency entry in assay [1], in assay [2], in assay [3] and in assay [4] was “inactive” throughout.
Take `CC(C=O)Cc1ccc(C(C)C)cc1` (stereo not given): the Potency result in assay [1], in assay [2], in assay [3] and in assay [4] was “inactive” throughout.
As for `O=C1c2ccccc2C(=O)c2c(O)c(O)cc(O)c21`, the Potency entry in assay [1], in assay [2], in assay [3] and in assay [4] was “inactive” throughout.
In the case of `CCOc1nc2cccc(C(=O)O)c2n1Cc1ccc(-c2ccccc2-c2nn[nH]n2)cc1`, the Potency result in assay [1], in assay [2], in assay [3] and in assay [4] was “inactive” each time.
Turning to `CN1CCCC1=O`, the Potency result in assay [1], in assay [2], in assay [3] and in assay [4] was “inactive” in each case.
In the case of `C=CCOC(=O)c1ccc(C(=O)OCC=C)c(C(=O)OCC=C)c1`, the Potency entry in assay [1], in assay [2], in assay [3] and in assay [4] was “inactive” throughout.
Regarding `CC(C)(C)c1cccc(C(C)(C)C)c1O`, the Potency entry in assay [1], in assay [2], in assay [3] and in assay [4] was “inactive” in each case.
In the case of `CCCCCCCC(C)=O`, the Potency entry in assay [1], in assay [2], in assay [3] and in assay [4] was “inactive” throughout.
`Nc1cc(=O)[nH]c(N)n1`: the Potency entry in assay [1], in assay [2], in assay [3] and in assay [4] was “inactive” throughout.
On to `CC[C@H](C)C(=O)O[C@H]1C[C@@H](C)C=C2C=C[C@H](C)[C@H](CC[C@@H]3C[C@@H](O)CC(=O)O3)[C@H]21`, for which the Potency result in assay [1], in assay [2], in assay [3] and in assay [4] was “inactive” throughout.
For the molecule `CCOCCC(=O)OCC`, the Potency entry in assay [1], in assay [2], in assay [3] and in assay [4] was “inactive” each time.
As for `Cc1cccc2ccccc12`, the Potency result in assay [1], in assay [2], in assay [3] and in assay [4] was “inactive” throughout.
On to `O=C1OC2(c3ccc(O)cc3Oc3cc(O)ccc32)c2ccc(N=C=S)cc21`, for which the Potency result in assay [1], in assay [2], in assay [3] and in assay [4] was “inactive” each time.
Turning to `Cc1ccc2n[nH]nc2c1`, the Potency result in assay [1], in assay [2], in assay [3] and in assay [4] was “inactive” in each case.
On to `Nc1nc2c(ncn2CCC(CO)CO)c(=O)[nH]1`, for which the Potency result in assay [1], in assay [2], in assay [3] and in assay [4] was “inactive” each time.
Consider `CN(C)CCCCl`, for which the Potency entry in assay [1], in assay [2], in assay [3] and in assay [4] was “inactive” throughout.
Take `CCCCC[Si](OCC)(OCC)OCC`: the Potency result in assay [1], in assay [2], in assay [3] and in assay [4] was “inactive” in each case.
Turning to `C=CC(=O)OCCCCCCCCCC`, the Potency result in assay [1], in assay [2], in assay [3] and in assay [4] was “inactive” in each case.
As to `O=C1CCC(N2C(=O)c3ccccc3C2=O)C(=O)N1` (stereo not given), the Potency entry in assay [1], in assay [2], in assay [3] and in assay [4] was “inactive” each time.
For the molecule `Oc1cccc2cc3cccc(O)c3c(O)c12`, the Potency entry in assay [1], in assay [2], in assay [3] and in assay [4] was “inactive” in each case.
`O=c1oc2cc(O)ccc2c2oc3cc(O)ccc3c12`: the Potency entry in assay [1], in assay [2], in assay [3] and in assay [4] was “inactive” throughout.
As for `O=C(O)Cc1ccc(Cl)cc1Cl`, the Potency result in assay [1], in assay [2], in assay [3] and in assay [4] was “inactive” each time.
On to `c1ccc(OCc2ccc(CCCN3CCOCC3)cc2)cc1`, for which the Potency result in assay [1], in assay [2], in assay [3] and in assay [4] was “inactive” in each case.
Take `CCC(C)Nc1ccc(NC(C)CC)cc1` (stereo not given): the Potency result in assay [1], in assay [2] and in assay [4] was “inactive” throughout. Also, in assay [3], the Potency was 40.7 µM (active).
Consider `CCCCOC(O)CC` (stereo not given), for which the Potency entry in assay [1], in assay [2], in assay [3] and in assay [4] was “inactive” in each case.
Take `COc1ccc2nc(N)sc2c1`: the Potency entry in assay [1], in assay [2], in assay [3] and in assay [4] was “inactive” each time.
As for `Nc1ccc2c(c1)C(=O)c1ccccc1C2=O`, the Potency result in assay [1], in assay [2], in assay [3] and in assay [4] was “inactive” in each case.
With `CCCCCCn1c(=O)c2c(ncn2C)n(C)c1=O`, the Potency entry in assay [1], in assay [2], in assay [3] and in assay [4] was “inactive” each time.
On to `COC(=O)c1ccccc1C`, for which the Potency entry in assay [1], in assay [2], in assay [3] and in assay [4] was “inactive” each time.
Take `CCCC[O][Al]([O]CCCC)[O]CCCC`: the Potency result in assay [1], in assay [2], in assay [3] and in assay [4] was “inactive” throughout.
As for `C[C@H](CCC(=O)O)[C@H]1CC[C@H]2[C@@H]3CC[C@@H]4C[C@H](O)CC[C@]4(C)[C@H]3C[C@H](O)[C@]12C`, the Potency entry in assay [1], in assay [2], in assay [3] and in assay [4] was “inactive” throughout.
For `COc1ccc(NC(C)=O)cc1N`, the Potency entry in assay [1], in assay [2], in assay [3] and in assay [4] was “inactive” throughout.
Take `CCOC(=O)/C=C/c1ccccc1`: the Potency entry in assay [1], in assay [2], in assay [3] and in assay [4] was “inactive” in each case.
For `OCC1CCC(CO)CC1` (stereo not given), the Potency entry in assay [1], in assay [2], in assay [3] and in assay [4] was “inactive” throughout.
With `O=C(/C=C/c1ccccc1)OCCCc1ccccc1`, the Potency result in assay [1], in assay [2], in assay [3] and in assay [4] was “inactive” in each case.
In the case of `CCCCCCCC=O`, the Potency entry in assay [1], in assay [2], in assay [3] and in assay [4] was “inactive” throughout.
`O[C@@H]([C@H](O)[C@H](O)CBr)[C@H](O)CBr`: the Potency result in assay [1], in assay [2], in assay [3] and in assay [4] was “inactive” in each case.
With `CCOCCO`, the Potency entry in assay [1], in assay [2], in assay [3] and in assay [4] was “inactive” each time.
With `CCCCCCCCS(=O)(=O)Cl`, the Potency result in assay [1], in assay [2], in assay [3] and in assay [4] was “inactive” in each case.
Take `CN(C)c1ccc(Cc2ccc(N(C)C)cc2)cc1`: the Potency result in assay [1], in assay [2], in assay [3] and in assay [4] was “inactive” throughout.
Regarding `CCOC(=O)C(C)(C)Oc1ccc(Cl)cc1`, the Potency entry in assay [1], in assay [2], in assay [3] and in assay [4] was “inactive” in each case.
`O=C1CCCCCN1`: the Potency entry in assay [1], in assay [2], in assay [3] and in assay [4] was “inactive” each time.
On to `CCC(=O)C1CC(C(C)C)CC=C1C` (stereo not given), for which the Potency result in assay [1], in assay [2], in assay [3] and in assay [4] was “inactive” throughout.
For `Nc1ccc(-c2ccc(F)cc2)cc1`, the Potency result in assay [1], in assay [2], in assay [3] and in assay [4] was “inactive” each time.
On to `C/C(=C(/OCCOc1ccc(Cl)cc1)c1ccc(Cl)cc1Cl)n1ccnc1`, for which the Potency result in assay [1], in assay [2], in assay [3] and in assay [4] was “inactive” throughout.
Regarding `COC(=O)c1sccc1S(N)(=O)=O`, the Potency result in assay [1], in assay [2], in assay [3] and in assay [4] was “inactive” in each case.
On to `Cc1c(F)cc2c(=O)c(C(=O)O)cn3c2c1CCC3C` (stereo not given), for which the Potency entry in assay [1], in assay [2], in assay [3] and in assay [4] was “inactive” throughout.
As to `CC(C)OC(=O)OCOP(=O)(CO[C@H](C)Cn1cnc2c(N)ncnc21)OCOC(=O)OC(C)C`, the Potency entry in assay [1], in assay [2], in assay [3] and in assay [4] was “inactive” each time.
As to `O=C(C(=O)c1ccc(Br)cc1)c1ccc(Br)cc1`, the activity, negative = inhibition in assay [1] was 1.28% [at 23.6 µM]. The values for the activity change, negative = inhibition in assay [2], in assay [3] and in assay [4] were 1.82% [at 23.6 µM], -2.19% [at 23.8 µM] and -3.65% [at 23.6 µM], respectively.
On to `CC1=CCC(O)(C(C)C)CC1` (stereo not given), for which the Potency entry in assay [1], in assay [2], in assay [3] and in assay [4] was “inactive” throughout.
On to `CC(=O)OC[C@H]1O[C@@H](OC(C)=O)[C@H](OC(C)=O)[C@@H]1OC(C)=O`, for which the Potency entry in assay [1], in assay [2], in assay [3] and in assay [4] was “inactive” each time.
Take `CCCCC(CC)COC(=O)/C=C\C(=O)OCC(CC)CCCC` (stereo not given): the Potency result in assay [1], in assay [2], in assay [3] and in assay [4] was “inactive” in each case.
Regarding `CCC(C)c1cc([N+](=O)[O-])cc([N+](=O)[O-])c1OC(=O)OC(C)C` (stereo not given), the Potency result in assay [1], in assay [2], in assay [3] and in assay [4] was “inactive” throughout.
As for `CCc1c(C)cc(N)c(CC)c1N`, the Potency in assay [1] was 39.9 µM (active); in assay [2] it was 71 µM (active); in assay [3], 39.9 µM (active). Also, the Potency result in assay [4] was “inactive”.
Take `c1ccc(Sc2ccccc2)cc1`: the Potency result in assay [1], in assay [2], in assay [3] and in assay [4] was “inactive” in each case.
Regarding `Oc1cc(O)c2c(c1)O[C@H](c1ccc(O)c(O)c1)[C@H](O)C2`, the Potency entry in assay [1], in assay [2], in assay [3] and in assay [4] was “inactive” throughout.
Consider `CCC(C)C(C)=O` (stereo not given), for which the Potency entry in assay [1], in assay [2], in assay [3] and in assay [4] was “inactive” throughout.
For `CCOC(=O)/C=C/C(=O)O`, the Potency result in assay [1], in assay [2], in assay [3] and in assay [4] was “inactive” each time.

The values are drawn from PubChem BioAssay (Tox21).
